Results published in PubChem BioAssay (Tox21).
Results filed as inconclusive are left out. Calls of active or inactive are those of the source. Unless noted, calls come from the whole dose curve.

Columns and labels:
[1] = Nuclear factor erythroid 2-related factor 2/antioxidant responsive element (Nrf2/ARE) small molecule agonists: qHTS cell viability counter screen in human keratinocytes (AID 1919968; active = well fitted curve in the direction sought with a large enough effect in the repeat runs; an effect the other way counts as inactive or inconclusive; note: nearly all actives have a fitted effect of over 55% in size)
Procedure, shortened: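 Viability counter-screen: KeratinoSens reporter cells, DMSO-delivered compounds, 23 h at 37 C, CellTiter-Fluor fluorescence.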

[2] = Nuclear factor erythroid 2-related factor 2/antioxidant responsive element (Nrf2/ARE) small molecule agonists: luciferase reporter gene qHTS assay in human keratinocytes (AID 1919969); note: nearly all actives have a fitted effect of over 35% in size
[3] = molecular target: Gonadotropin-releasing hormone receptor (Homo sapiens) (UniProt P30968); experiment: Human gonadotropin-releasing hormone receptor (GnRHR) small molecule agonists, calcium flux assay in GnRHR-HEK293 cells (AID 1920063); note: nearly all actives have a fitted effect of over 35% in size
Chain of Gonadotropin-releasing hormone receptor (Homo sapiens) (P30968 whole entry, looked up): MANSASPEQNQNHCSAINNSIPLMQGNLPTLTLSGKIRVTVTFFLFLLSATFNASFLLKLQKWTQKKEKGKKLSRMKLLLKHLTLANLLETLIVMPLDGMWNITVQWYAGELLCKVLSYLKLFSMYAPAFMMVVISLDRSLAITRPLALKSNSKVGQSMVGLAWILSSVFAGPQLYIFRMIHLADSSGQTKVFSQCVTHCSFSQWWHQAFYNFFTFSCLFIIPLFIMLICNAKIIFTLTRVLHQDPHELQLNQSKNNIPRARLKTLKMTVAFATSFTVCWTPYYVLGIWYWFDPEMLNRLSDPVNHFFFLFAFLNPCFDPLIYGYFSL
Procedure, shortened: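 Tox21-format agonist screen using human GnRHR-expressing HEK293 cells and a fluorescent calcium dye; kinetic 3-min fluorescence reading after compound addition, 15-point concentration series run in triplicate.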

[4] = molecular target: KiSS-1 receptor (Homo sapiens) (UniProt Q969F8); experiment: Human kisspeptin (KISS1R) small molecule agonists, calcium flux assay in KISS1R-HEK293 cells (AID 1920064; active = well fitted curve in the direction sought with a large enough effect in the repeat runs; an effect the other way counts as inactive or inconclusive)
Chain of KiSS-1 receptor (Homo sapiens) (Q969F8 whole entry, looked up): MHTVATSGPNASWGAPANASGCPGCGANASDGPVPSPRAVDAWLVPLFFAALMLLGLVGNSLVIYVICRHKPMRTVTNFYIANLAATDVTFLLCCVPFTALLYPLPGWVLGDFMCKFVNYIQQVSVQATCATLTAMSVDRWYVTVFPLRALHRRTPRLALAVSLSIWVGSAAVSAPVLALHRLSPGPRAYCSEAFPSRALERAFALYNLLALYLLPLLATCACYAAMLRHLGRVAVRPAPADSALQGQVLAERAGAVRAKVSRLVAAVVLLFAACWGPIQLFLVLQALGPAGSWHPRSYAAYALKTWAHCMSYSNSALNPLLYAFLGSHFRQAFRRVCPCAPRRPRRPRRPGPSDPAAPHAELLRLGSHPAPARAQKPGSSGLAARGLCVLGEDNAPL
Procedure, shortened: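 Intracellular calcium mobilization in KISS1R-HEK293 cells was recorded by fluorescence (Ex/Em 480/540) for 3 min following compound addition to cells pre-loaded 1 h with calcium dye.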

[5] = G protein-coupled receptor (GPCR) small molecule agonists, calcium flux assay: HEK293 wild type cell line counter screen (AID 1920065)
Procedure, shortened: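 In this agonist-mode screen, ATP is the positive control and DMSO the vehicle. Cells grow 18 h before a 1 h dye incubation at 37 C; signal is taken at Ex/Em 480/540 over 3 min.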

[6] = p53 small molecule agonists, cell-based qHTS assay with human liver microsomes: qHTS cell viability counter screen (AID 1963579); note: nearly all actives have a fitted effect of over 45% in size
Procedure, shortened: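 p53RE-bla cells, 4,000/well, dosed 5 hours after plating, with human liver microsomes (0.5 mg/mL final) plus NADPH (0.5 mg/mL final), 16 hours at 37 C. Viability read as CellTiter-Glo luminescence after 30 min at room temperature.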

[7] = p53 small molecule agonists, cell-based qHTS assay with rat liver microsomes: qHTS cell viability counter screen (AID 1963580); note: nearly all actives have a fitted effect of over 45% in size
Procedure, shortened: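 HCT-116 p53RE-bla, 4,000 cells/well, 5 h pre-incubation; cpd + rat liver microsomes 0.5 mg/mL + NADPH 0.5 mg/mL (final); 16 h, 37 C; CellTiter-Glo, 30 min RT; luminescence.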

[8] = p53 small molecule agonists, cell-based qHTS assay: qHTS cell viability counter screen (AID 1963581); note: nearly all actives have a fitted effect of over 45% in size
Procedure, shortened: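 Compounds are pinned onto HCT-116 p53RE-bla cells and left 16 h at 37 C. Following the reporter FRET read, ATP is quantified by CellTiter-Glo luminescence after 30 min at room temperature.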

[9] = molecular target: 5-hydroxytryptamine receptor 2A (Homo sapiens) (UniProt P28223); experiment: 5-hydroxytryptamine receptor 2A (HTR2A) small molecule antagonists, cell-based qHTS assay (AID 1963586); note: nearly all actives have a fitted effect of over 45% in size
Chain of 5-hydroxytryptamine receptor 2A (Homo sapiens) (P28223 whole entry, looked up): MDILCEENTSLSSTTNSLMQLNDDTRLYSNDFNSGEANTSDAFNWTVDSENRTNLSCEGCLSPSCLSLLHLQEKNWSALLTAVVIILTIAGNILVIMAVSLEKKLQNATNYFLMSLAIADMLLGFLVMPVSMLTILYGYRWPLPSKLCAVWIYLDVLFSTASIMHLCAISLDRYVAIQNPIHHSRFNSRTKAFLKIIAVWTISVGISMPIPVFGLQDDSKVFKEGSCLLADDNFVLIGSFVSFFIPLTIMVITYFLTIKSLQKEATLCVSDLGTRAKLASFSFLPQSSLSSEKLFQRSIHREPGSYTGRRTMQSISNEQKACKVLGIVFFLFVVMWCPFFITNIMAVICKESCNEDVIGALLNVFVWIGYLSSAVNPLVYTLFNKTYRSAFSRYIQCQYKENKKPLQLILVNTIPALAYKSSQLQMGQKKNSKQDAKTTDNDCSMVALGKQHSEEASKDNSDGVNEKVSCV
Procedure, shortened: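 Antagonist-mode intracellular calcium assay: DOI (4 nM) added after 5 min compound pre-incubation at room temperature to dye-loaded HTR2A-CHO cells. Fluorescence followed for 3 min, sampled every second.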

[10] = molecular target: 5-hydroxytryptamine receptor 2A (Homo sapiens) (UniProt P28223); experiment: 5-hydroxytryptamine receptor 2A (HTR2A) small molecule agonists, cell-based qHTS assay (AID 1963587); note: nearly all actives have a fitted effect of over 30% in size
Procedure, shortened: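 Kinetic calcium-flux fluorescence (2 min, 1 sec intervals) after compound addition in agonist mode. HTR2A-CHO cells were cultured 18 h, then dye-loaded 1 h at 37 C.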

[11] = molecular target: Muscarinic acetylcholine receptor M1 (Homo sapiens) (UniProt P11229); experiment: Cholinergic receptor muscarinic 1 (CHRM1) small molecule antagonists, cell-based qHTS assay (AID 1963588); note: nearly all actives have a fitted effect of over 40% in size
Chain of Muscarinic acetylcholine receptor M1 (Homo sapiens) (P11229 whole entry, looked up): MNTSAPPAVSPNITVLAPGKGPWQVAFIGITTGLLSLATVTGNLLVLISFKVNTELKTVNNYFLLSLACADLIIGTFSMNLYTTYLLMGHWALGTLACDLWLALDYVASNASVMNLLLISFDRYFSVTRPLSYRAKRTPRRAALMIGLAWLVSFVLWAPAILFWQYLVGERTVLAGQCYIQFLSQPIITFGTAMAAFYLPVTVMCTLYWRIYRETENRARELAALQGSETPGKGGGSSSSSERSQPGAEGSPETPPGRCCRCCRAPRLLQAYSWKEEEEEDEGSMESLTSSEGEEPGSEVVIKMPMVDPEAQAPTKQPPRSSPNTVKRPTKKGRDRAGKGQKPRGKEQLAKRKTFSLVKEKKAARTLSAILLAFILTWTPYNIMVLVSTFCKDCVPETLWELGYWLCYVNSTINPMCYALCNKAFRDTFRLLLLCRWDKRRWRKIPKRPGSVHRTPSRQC
Procedure, shortened: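 CHRM1-CHO calcium-flux assay, antagonist mode. Cells were seeded 18 h, dye-loaded 1 h at 37 C and given compound for 5 min at RT, then acetylcholine was added at 50nM. FDSS fluorescence was read 3 min; 15 concentrations, three runs.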

[12] = molecular target: Muscarinic acetylcholine receptor M1 (Homo sapiens) (UniProt P11229); experiment: Cholinergic receptor muscarinic 1 (CHRM1) small molecule agonists, cell-based qHTS assay (AID 1963589); note: nearly all actives have a fitted effect of over 35% in size
Procedure, shortened: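 Stable CHRM1-CHO cells (human receptor) were incubated 18 h, dye-loaded for 1 h at 37 C and exposed to test compounds for agonist activity, with calcium-dependent fluorescence followed kinetically.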

[13] = cAMP Responsive Elements (CRE) small molecule antagonists, cell-based qHTS assay (AID 1963591; active = well fitted inhibition curve with a large enough effect in the signal ratio in the repeat runs, not every such curve was filed as active; the % refers to the signal ratio)
Procedure, shortened: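 qHTS in CRE-bla HEK 293T cells: compound in DMSO, then 0.25 uM NKH477 (final), 3 h at 37 °C/5% CO2; beta-lactamase FRET read-out after 2 h substrate incubation.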

[14] = molecular target: Beta-2 adrenergic receptor (Homo sapiens) (UniProt P07550); experiment: Adrenergic beta2 receptor (ADRB2) small molecule antagonists, cell-based qHTS assay (AID 1963592); note: series mostly up to about 92 µM; nearly all actives have a fitted effect of over 50% in size
Chain of Beta-2 adrenergic receptor (Homo sapiens) (P07550 whole entry, looked up): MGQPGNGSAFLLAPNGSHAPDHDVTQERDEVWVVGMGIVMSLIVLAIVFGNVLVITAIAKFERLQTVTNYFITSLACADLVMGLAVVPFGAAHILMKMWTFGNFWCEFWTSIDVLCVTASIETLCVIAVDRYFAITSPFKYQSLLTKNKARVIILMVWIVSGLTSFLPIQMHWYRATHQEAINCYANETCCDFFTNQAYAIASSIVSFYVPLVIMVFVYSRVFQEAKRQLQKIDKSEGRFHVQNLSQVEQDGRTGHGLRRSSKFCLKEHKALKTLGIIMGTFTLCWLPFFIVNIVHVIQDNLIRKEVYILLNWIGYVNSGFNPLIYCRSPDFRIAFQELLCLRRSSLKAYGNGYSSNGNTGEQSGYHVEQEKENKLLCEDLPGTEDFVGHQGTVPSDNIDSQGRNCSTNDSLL
Procedure, shortened: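 Cells (CHO, stable ADRB2 overexpression) incubated 18-20hr at 37C; compounds added from DMSO; agonist mix (1nM isoproterenol, 100uM IBMX, 25uM Ro-20-1724) added; 0.5hr RT; d2-cAMP and anti-cAMP-cryptate added; 1hr RT; 665/615 nm read.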

[15] = molecular target: D(2) dopamine receptor (Homo sapiens) (UniProt P14416); experiment: Dopamine D2 receptor (DRD2) small molecule agonists, cell-based qHTS assay (AID 1963594); note: nearly all actives have a fitted effect of over 35% in size
Chain of D(2) dopamine receptor (Homo sapiens) (P14416 whole entry, looked up): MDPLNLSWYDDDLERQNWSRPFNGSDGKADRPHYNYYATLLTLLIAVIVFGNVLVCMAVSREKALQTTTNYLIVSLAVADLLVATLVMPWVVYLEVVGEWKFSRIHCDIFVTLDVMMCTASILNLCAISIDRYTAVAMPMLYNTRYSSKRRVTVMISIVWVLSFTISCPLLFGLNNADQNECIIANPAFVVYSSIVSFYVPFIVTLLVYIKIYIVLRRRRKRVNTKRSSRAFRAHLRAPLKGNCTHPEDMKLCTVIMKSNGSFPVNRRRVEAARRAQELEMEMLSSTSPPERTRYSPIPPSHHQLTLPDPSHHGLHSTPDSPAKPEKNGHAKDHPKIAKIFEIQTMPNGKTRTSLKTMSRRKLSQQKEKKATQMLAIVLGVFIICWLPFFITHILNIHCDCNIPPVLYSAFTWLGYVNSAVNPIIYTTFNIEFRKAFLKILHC
Procedure, shortened: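 cAMP accumulation in DRD2-HEK293 cells measured by HTRF after 1 h detection; compounds added 10 min before NKH477 (200nM […]) forskolin-analogue stimulation, 30 min at room temperature, with Ro20-1724 present at 0.1 mM final.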

[16] = molecular target: D(2) dopamine receptor (Homo sapiens) (UniProt P14416); experiment: Dopamine D2 receptor (DRD2) small molecule antagonists, cell-based qHTS assay (AID 1963595; active = well fitted inhibition curve with a large enough effect in the signal ratio in the repeat runs, with a control signal flat; the % refers to the signal ratio)
Procedure, shortened: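 Antagonist mode in DRD2-HEK293 cells: after compound addition with 0.1 mM Ro20-1724, cells received quinpirole (12 nM) and NKH477 (200 nM) for 30 min at room temperature; HTRF cAMP read after 1 h detection.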

[17] = cAMP Responsive Elements (CRE) small molecule agonists, cell-based qHTS assay (AID 1963590)
Procedure, shortened: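 FRET-based beta-lactamase readout (LiveBLAzer B/G, 2 h RT) quantified CRE activation in HEK 293T CRE-bla cells after 3 h treatment with DMSO-dissolved compounds.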

Measured: Potency

CCNc1nc(Cl)nc(NC(C)(C)C)n1
not listed: [17]
inactive: all other assays above

C[N+](C)=CCl
not listed: [15]
inactive: all other assays above

C[C@]12CC[C@@H]3c4ccc(OC(=O)N(CCCl)CCCl)cc4CC[C@H]3[C@@H]1CC[C@@H]2O
inactive: all assays above

C[N+]1(CCC(C(N)=O)(c2ccccc2)c2ccccc2)CCCCC1
inactive: all assays above

FC(Cl)(Cl)C(F)(Cl)Cl
inactive: all assays above

Cc1ccn2nc(S(=O)(=O)Nc3c(F)cccc3F)nc2n1
inactive: all assays above

Cc1cccc(C)c1NC1=NCCCS1
inactive: all assays above

Clc1cccc2ccccc12
not listed: [10]
inactive: all other assays above
